# Measured values published in PubChem BioAssay (NCATS).
# Results filed as inconclusive are left out. A call without a number means that no potency is given here. Values without a mark were called inactive. Active and inactive are the calls of the source. The call rests on the fitted dose curve; in most records, active means well fitted curve in the direction sought with a large enough effect; inconclusive means small, poorly fitted or top-dose-only effect, or another doubt; inactive means no such curve, though single readings can be large; an effect the other way counts as inactive or inconclusive.
# What was measured:
# [1] = P-glycoprotein substrates identified in KB-3-1 adenocarcinoma cell line, qHTS therapeutic library screen (AID 1346986); further: nearly all actives have a fitted effect of over 60% in size;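 further: potency is for cytotoxicity meaning loss of cell viability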
# Procedure, shortened: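 Cells seeded 500/well in DMEM/10% FCS; compounds pinned in dose-response; 72 h incubation; CellTiter-Glo added, 5 min, luminescence. KB-8-5-11 run ±tariquidar to test reversal of P-gp resistance.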
# [2] = P-glycoprotein substrates identified in KB-8-5-11 adenocarcinoma cell line, qHTS therapeutic library screen (AID 1346987); further: nearly all actives have a fitted effect of over 65% in size; on activity change, negative = cytotoxicity: series mostly up to about 44 µM
# Procedure, shortened: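 Steps: plate 500 KB-8-5-11 cells/well in DMEM + 10% FCS (colchicine removed); pin compounds in dose-response; incubate 72 h, 37 degree C, 5% CO2; add CellTiter-Glo, 5 min; read luminescence.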
# Potency means the concentration at half of the fitted maximal effect.
structure (smiles),measurement,setting,value
CC1(C)CC2C=C(C(=O)O)C3COC(=O)C(O)(CO)C23C1 (configuration not stated),Potency,[1],inactive
same,Potency,[2],inactive
CC1CC(O)/C=C/C(O)C(O)CC(=O)Cc2c(Cl)c(O)cc(O)c2C(=O)O1 (configuration not stated),Potency,[1],inactive
same,Potency,[2],inactive
CC(C)(C)NC(=O)[C@@H](c1cccnc1)N(C(=O)c1ccco1)c1ccc(C(C)(C)C)cc1,Potency,[1],inactive
same,Potency,[2],inactive
C[C@H]1C(=O)N2c3ccccc3[C@@]3(O)C[C@@H]4C(=O)N[C@](C)(c5nc6ccccc6c(=O)n54)N1[C@@H]23,Potency,[1],inactive
same,Potency,[2],inactive
CCOCc1cc(OC)c(-c2ccc(C[C@H](NC(=O)c3c(F)cccc3F)C(=O)O)cc2)c(OC)c1,Potency,[1],inactive
same,Potency,[2],inactive
CC12CCC(=O)C=C1C(O)CC1C2C(O)CC2(C)C1CC[C@]2(O)C(=O)CO (some centres not stated),outcome,[1],inactive [at 9.29 µM]
same,outcome,[2],inactive [at 9.29 µM]
CCOC(=O)c1cc(C#N)c(N2CCC(C(=O)NS(=O)(=O)Cc3ccccc3)CC2)nc1C,Potency,[1],inactive
same,Potency,[2],inactive
C/C1=C\CCC(C)CCO[C@@H]2O[C@H](CO[C@@H]3OC[C@H](O)[C@H](O)[C@H]3OC1=O)[C@@H](O)[C@H](O)[C@H]2O (some centres not stated),Potency,[1],inactive
same,Potency,[2],inactive
C=C(C(=O)O)C1CC2=C(C)CCCC2(C)C[C@@H]1O (some centres not stated),Potency,[1],inactive
same,Potency,[2],inactive
COC(=O)C1=COC(OC2OC(CO)C(O)C(O)C2O)C2C1C=CC2(O)CO (configuration not stated),Potency,[1],inactive
same,Potency,[2],inactive
CC(C)C[C@H](CC(=O)NO)C(=O)N[C@H](C(=O)N[C@@H](C)C(=O)NCCN)C(C)(C)C,outcome,[1],inactive [at 9.29 µM]
same,"activity change, negative = cytotoxicity",[2],2.84% [at 9.29 µM]
CC1CCC23COC(=O)C2=CC(O)CC3C1(C)CCC1=CC(O)OC1=O (configuration not stated),Potency,[1],inactive
same,Potency,[2],inactive
COc1cc(N2CCOCC2)ccc1Nc1ncc(Cl)c(Nc2ccccc2NS(C)(=O)=O)n1,Potency,[1],2060 nM (active)
same,Potency,[2],1640 nM (active)
CC/C=C\CCO[C@@H]1O[C@H](CO[C@@H]2OC[C@H](O)[C@H](O)[C@H]2O)[C@@H](O)[C@H](O)[C@H]1O,Potency,[1],inactive
same,Potency,[2],inactive
CC(=O)c1c(O)cc(O[C@@H]2O[C@H](CO)[C@@H](O)[C@H](O)[C@H]2O)cc1O,Potency,[1],inactive
same,Potency,[2],inactive
NC(=O)[C@H](O[C@@H]1O[C@H](CO)[C@@H](O)[C@H](O)[C@H]1O)c1ccccc1,Potency,[1],inactive
same,Potency,[2],inactive
CC#CC(=O)N1CCC[C@H]1c1nc(-c2ccc(C(=O)Nc3ccccn3)cc2)c2c(N)nccn12,Potency,[1],inactive
same,Potency,[2],inactive
COc1c(C)c(OCC(O)C(C)(C)O)cc2c1COC2=O (configuration not stated),Potency,[1],inactive
same,Potency,[2],inactive
CC1CC[C@]2(C(=O)O)CC[C@]3(C(=O)O)C(=CCC4[C@@]5(C)CC[C@H](OC6OC(C)C(O)C(OC7OC(CO)C(O)C(O)C7O)C6O)C(C)(C)C5CC[C@]43C)C2C1C (some centres not stated),Potency,[1],inactive
same,Potency,[2],inactive
COc1cc(/C=C/C=O)cc(OC)c1O[C@@H]1O[C@H](CO)[C@@H](O)[C@H](O)[C@H]1O,Potency,[1],inactive
same,Potency,[2],inactive
COC(=O)C(C)C1CCC2(C)C(=O)C=CC(C)(O)C2C1O (configuration not stated),Potency,[1],inactive
same,Potency,[2],inactive
CC1C(OC(=O)c2ccccc2)C(O)C2C(C(=O)O)=COC(OC3OC(CO)C(O)C(O)C3O)C12 (configuration not stated),Potency,[1],inactive
same,Potency,[2],inactive
COc1c2c(c(C)c3c1C(=O)OC3)OC1(C)CC(O)C34OC(OC)(OC3(C)C)C(O)CC4(C)C1C2 (configuration not stated),Potency,[1],inactive
same,Potency,[2],inactive
CC(=O)c1cc2c(cc1O)OC(C)(C)C=C2,Potency,[1],inactive
same,Potency,[2],inactive
C=C1C(=O)OC2C1C(O)CC1(C)C(O)CCC(C=O)C21 (configuration not stated),Potency,[1],inactive
same,Potency,[2],inactive
CC(C)C(=O)OC[C@H]1O[C@H](O[C@H]2O[C@H](CO)[C@@H](O)[C@H](O)[C@H]2O)[C@H](O)[C@@H](O)[C@@H]1O,Potency,[1],inactive
same,Potency,[2],inactive
CC(=O)c1ccc2c(c1)C(O)C(C(C)(C)O)O2 (configuration not stated),Potency,[1],inactive
same,Potency,[2],inactive
OC[C@H]1O[C@@H](OC(CCCCc2ccc(O)cc2)CCc2ccc(O)cc2)[C@H](O)[C@@H](O)[C@@H]1O (some centres not stated),Potency,[1],inactive
same,Potency,[2],inactive
C=C1CC[C@@H]2[C@@](C)(CO[C@@H]3O[C@H](CO)C(O)[C@H](O)C3O)[C@H](O)CC[C@@]2(C)[C@@H]1CC/C(C)=C/CO (some centres not stated),outcome,[1],inactive [at 9.29 µM]
same,"activity change, negative = cytotoxicity",[2],5.95% [at 9.29 µM]
COc1cc(C(=O)OC[C@@]2(O)CO[C@@H](O[C@H]3[C@H](Oc4ccc(C(=O)O)cc4OC)O[C@H](CO)[C@@H](O)[C@@H]3O)[C@@H]2O)ccc1O,Potency,[1],inactive
same,Potency,[2],inactive
C[C@@H]1CC[C@]2(C(=O)O[C@@H]3O[C@H](CO)[C@@H](O)[C@H](O)[C@H]3O)CC[C@]3(C)C(=CCC4[C@@]5(C)C[C@@H](O)[C@H](O)[C@@](C)(C(=O)O[C@H]6[C@H](O)C[C@@]7(C)C(CC[C@]8(C)C7CC=C7[C@H]9[C@](C(=O)O[C@@H]%10O[C@H](CO)[C@@H](O)[C@H](O)[C@H]%10O)(CC[C@@H](C)[C@@]9(C)O)CC[C@]78C)[C@@]6(CO)C(=O)O)C5CC[C@]43C)[C@@H]2[C@]1(C)O (some centres not stated),outcome,[1],inactive [at 9.29 µM]
same,"activity change, negative = cytotoxicity",[2],1.31% [at 9.29 µM]
